Compounds without any hit were thinned out: in the full panel of roughly 79,000, 15% have a hit. The source made the active and inactive calls. Cut-off read from the data, not from the text of the source: active = growth inhibition above about 70%; inactive = the rest. *1 amine or outer side, *2 acyl side, *3 side chain or, on linkers, in order; H or OH if unused. Where a SMILES comes first, the peptide text is derived from it. [ ]: non-standard residue; d: D form. The star is where a group is joined. X17 = CC(=O)N(C)SCC(N[*:1])C(=O)[*:2]; Fmoc = O=C(OCC1c2ccccc2-c2ccccc21)*; For = O=C*

One assay can be described thus: NCI Yeast Anticancer Drug Screen. Data for the rad50 strain (AID 155).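 Note: 0% = growth of vehicle-only cultures of the same strain.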 The note with it: S. cerevisiae rad50 strain growth inhibition; at 50.0 µM; hits give high values. The essentials: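 Inhibition values express reduced yeast growth in compound-treated cultures relative to vehicle-treated controls.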
On to `c1ccc(N2C3Sc4ncccc4C2Sc2ncccc23)cc1`, for which the growth inhibition was -20.4% (inactive).
Still for that read-out and setting: under `O=C(O)CSC(CC(=O)O)C(=O)O` (stereo not given) stands 10.3% (inactive).
The same measure, in the same setting: in the case of `CC(=O)C(CCN(C)C)(c1ccccc1)C1CCCCC1` (stereo not given) it was -12.2% (inactive).
Same read-out and setting: in the case of `Cc1ccc(S(=O)(=O)Nc2ccccc2-c2nc3ccc([N+](=O)[O-])cc3c(=O)o2)cc1` it was 35.6% (inactive); in that of `Nc1nc(N)nc(-c2ccccc2N)n1`, 2.2% (inactive).
With `COC1OC(COC(=O)c2ccc([N+](=O)[O-])cc2)C(O)C1SC#N` (stereo not given), the growth inhibition was 43.5% (inactive).
The same measure, in the same setting: in the case of `Cc1cccc(Cl)c1NC(=O)C(Cl)Cl` it was 6.35% (inactive); in that of `Cc1cc(S(=O)(=O)Nc2nnc3cc(C(F)(F)F)cc(C)n23)c(S)cc1Cl`, -19.6% (inactive); in that of `SC1c2ccccc2-c2ccccc21`, 30.1% (inactive).
The same measure, in the same setting: in the case of `Cc1cc(N(CCC#N)CCC#N)ccc1/C=C(\NC(=O)/C=C/c1ccccc1)C(=O)Nc1ccc(Cl)cc1` it was -7.1% (inactive).
Take `COc1cc(C(c2c(O)c3ccccc3oc2=O)N2CCCC2)cc(OC)c1OC` (stereo not given): the growth inhibition was -1.2% (inactive).
Same read-out and setting: in the case of `O=C(O)CCC(NC(=O)/C(=C/c1ccccc1)NC(=O)c1ccccc1)C(=O)O` (stereo not given) it was 4.8% (inactive); in that of `O=[N+]([O-])c1ccc(-c2ccncc2)cc1`, -32% (inactive); in that of `C=CCOc1ccc2cc(Br)ccc2c1`, 3.85% (inactive).
Same read-out and setting: in the case of `CSCCC(N)C(=O)NCCS(=O)(=O)O` (stereo not given) it was -22.4% (inactive); in that of `CCOC(=O)CN(C)C#N`, -16.9% (inactive); in that of `CNC(=O)n1cnc2ccccc21`, 33.2% (inactive).
Same read-out and setting: in the case of `CCCCCCCCC/C=C1\CCC(CN2CCOCC2)C1=O` (stereo not given) it was 89% (active); in that of `O=[N+]([O-])c1ccc(Oc2cccc3ccccc23)c([N+](=O)[O-])c1`, 4.75% (inactive); in that of `COC(=O)c1cc2cccn2cn1`, -5.9% (inactive).
Consider `CCOC(=O)Nc1cc(Cl)c2nnn(C(=O)OCC)c2n1`, for which the growth inhibition was 95.8% (active).
Regarding `Cc1ccc(S(=O)(=O)N(CCO)CCCO)cc1`, the growth inhibition is -16.7% (inactive).
On the same count and under the same terms, under `O=C(O)C=C1CCCCC1` stands 4.35% (inactive); under `N#Cc1nc[nH]c1C(N)=O`, -2.4% (inactive).
On the same count and under the same terms, under `CCc1cc(O)c([N+](=O)[O-])cc1[N+](=O)[O-]` stands -15.7% (inactive); under `O=C(O)c1c(CN2CCOCC2)c(O)c(O)c(O)c1CN1CCOCC1`, -1.2% (inactive); under `N#CC(/C(=N\NC(N)=S)C(=O)NC1C2CC3CC(C2)CC1C3)c1ccc(Cl)cc1` (stereo not given), 29.2% (inactive).
`CCC(=O)Nc1ncnc2ncn(C(=O)CC)c12`: the growth inhibition is -8.7% (inactive).
The same measure, in the same setting: under `CC(=O)N(C)SCC(NC(=O)C(Cc1ccccc1)NC(=O)OCC1c2ccccc2-c2ccccc21)C(=O)NC(Cc1ccccc1)C(=O)NC(Cc1cn(C=O)c2ccccc12)C(=O)NC(CCCCNC(=O)OCC1c2ccccc2-c2ccccc21)C(=O)NC(C(=O)NC(CSN(C)C(C)=O)C(=O)NC(C(N)=O)C(C)O)C(C)O` (stereo not given) (Fmoc-F[X17]FW(For)K(Fmoc)T[X17]T-NH2; configuration not given here) stands 86.7% (active); under `CCC1(C)NN=C2C(=CC=C3NNC(C)(CC)N32)n2cccc21` (stereo not given), 36.9% (inactive).
On the same count and under the same terms, in the case of `CC(=O)[CH-]C(=O)c1ccccc1.CC(=O)[CH-]C(=O)c1ccccc1.CC(C)CCCC(C)[C@H]1CCC2[C@@H]3CC=C4C[C@@H]([O-])CC[C@]4(C)C3CC[C@@]21C.CC[O-].[Ti+4]` (stereo not given in full) it was 11.2% (inactive).
On the same count and under the same terms, in the case of `CC1(C)CC(=O)C(C(c2ccc3c(c2)CCC3)C2C(=O)CC(C)(C)CC2=O)C(=O)C1` it was -18.1% (inactive); in that of `CCn1c(=O)c2nc(SC)sc2n(-c2ccc(C)cc2)c1=O`, -21.2% (inactive).
On to `CCOC(=O)c1c2ccc(/C=C/c3ccccn3)ccc-2c(C(=O)OCC)c1N`, for which the growth inhibition was 15.2% (inactive).
The same measure, in the same setting: under `COc1ccc(NC(=O)c2oc3cc(O)ccc3c(=O)c2C)c([N+](=O)[O-])c1` stands 0.65% (inactive); under `CS/C(=N/S(=O)(=O)c1ccccc1)NNC(=S)Nc1ccc(C(C)C)cc1`, 14% (inactive).
For the compound `CC1(C)CNC[C@](C)(OCc2ccccc2)N1`, the growth inhibition was -24.4% (inactive).
Same read-out and setting: in the case of `c1cc2cc(c1)CNCCNCCNCc1cccc(c1)CNCCNCCNC2` it was -22.4% (inactive).
Still for that read-out and setting: under `O=C(CN1CCOCC1)CC(O)(C(F)(F)F)C(F)(F)F` stands 0.35% (inactive); under `CCOC(C)C(=O)C=O` (stereo not given), -17.9% (inactive).

The next assay is described as follows: NCI Yeast Anticancer Drug Screen. Data for the mec2-1 strain (AID 157). The note with it: S. cerevisiae mec2-1 strain, at 50.0 µM, hits give high values. The gist of the method:
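Each compound was tested on mec2-1 yeast, a strain altered in DNA damage repair or cell cycle control. Growth inhibition is reported relative to vehicle.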
On to `c1ccc(N2C3Sc4ncccc4C2Sc2ncccc23)cc1`, for which the growth inhibition was 2.8% (inactive).
Still for that read-out and setting: under `O=C(O)CSC(CC(=O)O)C(=O)O` (stereo not given) stands -9.4% (inactive); under `CC(=O)C(CCN(C)C)(c1ccccc1)C1CCCCC1` (stereo not given), -15.2% (inactive).
In the case of `Cc1ccc(S(=O)(=O)Nc2ccccc2-c2nc3ccc([N+](=O)[O-])cc3c(=O)o2)cc1`, the growth inhibition is 36.2% (inactive).
Same read-out and setting: in the case of `Nc1nc(N)nc(-c2ccccc2N)n1` it was -7.5% (inactive).
Same read-out and setting: under `COC1OC(COC(=O)c2ccc([N+](=O)[O-])cc2)C(O)C1SC#N` (stereo not given) stands -2.3% (inactive); under `Cc1cccc(Cl)c1NC(=O)C(Cl)Cl`, 9.75% (inactive).
Take `Cc1cc(S(=O)(=O)Nc2nnc3cc(C(F)(F)F)cc(C)n23)c(S)cc1Cl`: the growth inhibition is -26.8% (inactive).
On the same count and under the same terms, in the case of `SC1c2ccccc2-c2ccccc21` it was 2.75% (inactive); in that of `Cc1cc(N(CCC#N)CCC#N)ccc1/C=C(\NC(=O)/C=C/c1ccccc1)C(=O)Nc1ccc(Cl)cc1`, -15.1% (inactive).
As for `COc1cc(C(c2c(O)c3ccccc3oc2=O)N2CCCC2)cc(OC)c1OC` (stereo not given), the growth inhibition was 5% (inactive).
Turning to `O=C(O)CCC(NC(=O)/C(=C/c1ccccc1)NC(=O)c1ccccc1)C(=O)O` (stereo not given), the growth inhibition was 6.55% (inactive).
Same read-out and setting: in the case of `O=[N+]([O-])c1ccc(-c2ccncc2)cc1` it was -31.9% (inactive); in that of `C=CCOc1ccc2cc(Br)ccc2c1`, -2.55% (inactive); in that of `CSCCC(N)C(=O)NCCS(=O)(=O)O` (stereo not given), 1% (inactive).
Still for that read-out and setting: in the case of `CCOC(=O)CN(C)C#N` it was -33.3% (inactive); in that of `CNC(=O)n1cnc2ccccc21`, 30.4% (inactive).
On the same count and under the same terms, in the case of `CCCCCCCCC/C=C1\CCC(CN2CCOCC2)C1=O` (stereo not given) it was 92.8% (active); in that of `O=[N+]([O-])c1ccc(Oc2cccc3ccccc23)c([N+](=O)[O-])c1`, 8.55% (inactive); in that of `COC(=O)c1cc2cccn2cn1`, -11.3% (inactive).
With `CCOC(=O)Nc1cc(Cl)c2nnn(C(=O)OCC)c2n1`, the growth inhibition was 98.2% (active).
Still for that read-out and setting: under `Cc1ccc(S(=O)(=O)N(CCO)CCCO)cc1` stands -43.3% (inactive); under `O=C(O)C=C1CCCCC1`, -4.2% (inactive).
The same measure, in the same setting: in the case of `N#Cc1nc[nH]c1C(N)=O` it was 0.25% (inactive).
The same measure, in the same setting: under `CCc1cc(O)c([N+](=O)[O-])cc1[N+](=O)[O-]` stands -3.95% (inactive).
For `O=C(O)c1c(CN2CCOCC2)c(O)c(O)c(O)c1CN1CCOCC1`, the growth inhibition was 0.15% (inactive).
The same measure, in the same setting: under `N#CC(/C(=N\NC(N)=S)C(=O)NC1C2CC3CC(C2)CC1C3)c1ccc(Cl)cc1` (stereo not given) stands 10.2% (inactive).
On the same count and under the same terms, under `CCC(=O)Nc1ncnc2ncn(C(=O)CC)c12` stands -48.2% (inactive); under `CC(=O)N(C)SCC(NC(=O)C(Cc1ccccc1)NC(=O)OCC1c2ccccc2-c2ccccc21)C(=O)NC(Cc1ccccc1)C(=O)NC(Cc1cn(C=O)c2ccccc12)C(=O)NC(CCCCNC(=O)OCC1c2ccccc2-c2ccccc21)C(=O)NC(C(=O)NC(CSN(C)C(C)=O)C(=O)NC(C(N)=O)C(C)O)C(C)O` (stereo not given) (Fmoc-F[X17]FW(For)K(Fmoc)T[X17]T-NH2; configuration not given here), 81.3% (active); under `CCC1(C)NN=C2C(=CC=C3NNC(C)(CC)N32)n2cccc21` (stereo not given), 8.8% (inactive).
Still for that read-out and setting: in the case of `CC(=O)[CH-]C(=O)c1ccccc1.CC(=O)[CH-]C(=O)c1ccccc1.CC(C)CCCC(C)[C@H]1CCC2[C@@H]3CC=C4C[C@@H]([O-])CC[C@]4(C)C3CC[C@@]21C.CC[O-].[Ti+4]` (stereo not given in full) it was 0.05% (inactive); in that of `CC1(C)CC(=O)C(C(c2ccc3c(c2)CCC3)C2C(=O)CC(C)(C)CC2=O)C(=O)C1`, -27.9% (inactive); in that of `CCn1c(=O)c2nc(SC)sc2n(-c2ccc(C)cc2)c1=O`, -0.6% (inactive).
On to `CCOC(=O)c1c2ccc(/C=C/c3ccccn3)ccc-2c(C(=O)OCC)c1N`, for which the growth inhibition was -4.75% (inactive).
Still for that read-out and setting: in the case of `COc1ccc(NC(=O)c2oc3cc(O)ccc3c(=O)c2C)c([N+](=O)[O-])c1` it was -1.8% (inactive).
The same measure, in the same setting: under `CS/C(=N/S(=O)(=O)c1ccccc1)NNC(=S)Nc1ccc(C(C)C)cc1` stands -12.6% (inactive).
With `CC1(C)CNC[C@](C)(OCc2ccccc2)N1`, the growth inhibition is -29.1% (inactive).
The same measure, in the same setting: in the case of `c1cc2cc(c1)CNCCNCCNCc1cccc(c1)CNCCNCCNC2` it was -17.4% (inactive); in that of `O=C(CN1CCOCC1)CC(O)(C(F)(F)F)C(F)(F)F`, 2.05% (inactive).
Same read-out and setting: under `CCOC(C)C(=O)C=O` (stereo not given) stands -13.6% (inactive).

The record behind these values is PubChem BioAssay (NCI).
